This is an account of results in the supplement of paper PMC6522484.

Assay [1] concerns DLD1. Briefly: cell viability (CellTiter-Glo) relative to plate median (fraction of plate median); higher = more viable cells. The conditions noted are these: 5 µM; treatment time 24 h; reporter: 7TFP. The gist of the method:
(§1)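 Two independent replicates were averaged for each reported value. Library compounds were applied at a final 5 µM for 24 h to colorectal cancer cell lines stably expressing lentiviral TCF/Wnt firefly luciferase reporters. Firefly luciferase or CellTiterGlo luminescence from each well was normalised to the plate median.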
A general note: In ATP-based viability assays light output follows the ATP content of the culture.

Another assay relates to HCT116. Described as above. The conditions noted are these: 5 µM; treatment time 24 h; reporter: TCF4/Wnt. The essentials: as §1
For assay [2], the system named is SW480. Described as above. The conditions noted are these: 5 µM; treatment time 24 h; reporter: 7TFP. The essentials:
as §1

Assay [3] relates to DLD1. Put plainly: TCF/Wnt firefly luciferase reporter signal relative to plate median (fraction of plate median); higher = higher Wnt reporter signal. The conditions noted are these: 5 µM; treatment time 24 h; reporter: 7TFP. The essentials: as §1
For orientation: Reporter assays use an easily measured gene product as a stand-in for the process of interest.

Assay [4] has as its system SW480. The assay is described as above. The conditions noted are these: 5 µM; treatment time 24 h; reporter: 7TFP. The gist of the method:
as §1

± gives the standard deviation of the averaged measurements.

For `O=c1cc(-c2ccccc2O)oc2cc(O)ccc12`, the cell viability in the assay with DLD1 [1] turned out to be 1.01 ± 0.069; in the assay with HCT116, 1.02 ± 0.094; in the assay with SW480 [2], 0.976 ± 0.025. Moreover, the “TCF/Wnt firefly luciferase reporter signal” value in the assay with DLD1 [3] stood at 1.17 ± 0.042; in the assay with SW480 [4], 1.23 ± 0.085.
The matching figures for `CC1=CC(=O)CC(C)(C)C1(O)/C=C/C(C)=C\C(=O)O` (mixture of isomers) [ABSCISIC ACID (cis,trans; )]: 1.05 ± 0.021, 1.1 ± 0.021, 1.03 ± 0.064, 1.08 ± 0.092 and 1.18 ± 0.13.
For the molecule `CC(=O)O[C@@H]1c2c(ccc3ccc(=O)oc23)OC(C)(C)[C@@H]1OC(=O)CC(C)C`, the cell viability in the assay on DLD1 [1] amounted to 0.979 ± 0.044; in the assay with HCT116, 1.02 ± 0.029; with SW480 [2], 0.931 ± 0.059. The “TCF/Wnt firefly luciferase reporter signal” value in the assay on DLD1 [3] stood at 0.875 ± 0.066; in the assay with SW480 [4] it was 0.959 ± 0.054.
The matching figures for `Cc1scc2c1N(C(=O)CN1CCN(C)CC1)c1ccccc1NC2=O`: 1.03 ± 0.073, 1 ± 0.071, 0.996 ± 0.034, 0.984 ± 0.052 and 0.954 ± 0.04.
Regarding `CN[C@H](CC(C)C)C(=O)N[C@H]1C(=O)N[C@@H](CC(N)=O)C(=O)N[C@H]2C(=O)N[C@H]3C(=O)N[C@H](C(=O)N[C@H](C(=O)O)c4cc(O)cc(O)c4-c4cc3ccc4O)[C@H](O)c3ccc(c(Cl)c3)Oc3cc2cc(c3O[C@@H]2O[C@H](CO)[C@@H](O)[C@H](O)[C@H]2O[C@H]2C[C@](C)(N)[C@H](O)[C@H](C)O2)Oc2ccc(cc2Cl)[C@H]1O`, the cell viability was determined as 1.08 ± 0.11 in the assay on DLD1 [1], 1.01 ± 0.014 with HCT116 and 0.979 ± 0.012 in the assay with SW480 [2]. Moreover, the “TCF/Wnt firefly luciferase reporter signal” value came out at 1.09 ± 0.057 in the assay with DLD1 [3] and 1.02 ± 0.035 in the assay with SW480 [4].
For `COc1cc(C(C)=O)cc(OC)c1O`, in that order: 1.03, 0.922 ± 0.086, 1.01 ± 0.018, 0.946 ± 0.1 and 0.958 ± 0.012.
Take `CCOC(=O)OC(C)OC(=O)[C@@H]1N2C(=O)[C@@H](NC(=O)[C@H](N)c3ccccc3)[C@H]2SC1(C)C` (stereo not given in full): the cell viability came to 1.05 ± 0.014 in the assay on DLD1 [1], 1.01 ± 0.071 in the assay with HCT116 and 1.01 ± 0.014 in the assay with SW480 [2]. The “TCF/Wnt firefly luciferase reporter signal” value with DLD1 [3] came out at 1.09 ± 0.12; in the assay with SW480 [4], 1.08 ± 0.035.
For `CCC1(C)OC(=O)N(C)C1=O` (stereo not given), in that order: 1.04 ± 0.014, 0.873 ± 0.078, 0.908 ± 0.0028, 0.965 ± 0.0085 and 0.956 ± 0.076.
The matching figures for `O=C(O)c1ccccc1Nc1cccc(C(F)(F)F)c1`: 0.967 ± 0.0099, 0.934 ± 0.042, 0.95 ± 0.011, 0.96 ± 0.057 and 1.07 ± 0.064.
The matching figures for `Cc1onc(-c2c(Cl)cccc2Cl)c1C(=O)N[C@@H]1C(=O)N2[C@@H]1SC(C)(C)[C@@H]2C(=O)O`: 0.935 ± 0.027, 1.05 ± 0.073, 0.972 ± 0.036, 1 ± 0.042 and 1.15 ± 0.16.
With `CCc1ccc2c(O)c3c(cc2c1C(=O)OC)C(=O)c1c(O)ccc(O)c1C3=O`, the cell viability came out at 1.04 ± 0.093 in the assay on DLD1 [1], 1.06 ± 0.099 in the assay on HCT116 and 1.14 ± 0.13 with SW480 [2]. In addition, the “TCF/Wnt firefly luciferase reporter signal” value in the assay on DLD1 [3] turned out to be 1.04 ± 0.15; with SW480 [4], 0.967 ± 0.029.
For `CN(C)/N=N/c1[nH]cnc1C(N)=O`, the cell viability in the assay with DLD1 [1] was determined as 0.982 ± 0.015; in the assay on HCT116, 0.986 ± 0.02; in the assay with SW480 [2], 0.971 ± 0.0099. The “TCF/Wnt firefly luciferase reporter signal” value with DLD1 [3] and with SW480 [4] was 1.06 ± 0.11 in each case.
With `CC(=O)N(O)CCCCCNC(=O)CC(O)(CC(=O)NCCCCCN(O)C(C)=O)C(=O)O` [Arthrobactin], the cell viability with DLD1 [1] was found to be 0.989 ± 0.03; with HCT116 it was 1.06 ± 0.057; with SW480 [2] it was 1.03 ± 0.049. The “TCF/Wnt firefly luciferase reporter signal” value in the assay with DLD1 [3] turned out to be 0.976 ± 0.12; in the assay on SW480 [4], 1.06 ± 0.028.
Regarding `CN1CCN2c3ccccc3Cc3ccccc3C2C1` (stereo not given), the cell viability in the assay on DLD1 [1] came out at 1.03 ± 0.053; with HCT116, 1.08 ± 0.071; with SW480 [2], 1.07 ± 0.021. For the same molecule, the entries for the “TCF/Wnt firefly luciferase reporter signal” value in the assay with DLD1 [3] and in the assay on SW480 [4] were 1.04 ± 0.083 and 1.08 ± 0.071, respectively.
With `Cc1cccc(N(C)C(=S)Oc2ccc3ccccc3c2)c1`, the figures for the cell viability in the assay on DLD1 [1], in the assay on HCT116 and in the assay on SW480 [2] were 1.07 ± 0.028, 1.09 ± 0.099 and 0.987 ± 0.018, respectively. Moreover, the “TCF/Wnt firefly luciferase reporter signal” value was 0.897 ± 0.07 in the assay with DLD1 [3] and 0.95 ± 0.04 in the assay on SW480 [4].
